From PubChem BioAssay
Sampled rows, rich in hits. Any-hit rate of the full collection: about 10%.
SW480 rerep = DNA re-replication induction in SW480 cells; hit rate 1.8% among 340,000; AID 624297; SW480 DNA re-replication, Hoechst DNA content imaging, 48 h; Potency, µM (highest dose often 46.1 µM), without a hit: at the top dose re-replication activation, usual class: activators; also: % of control where 0% means no effect; nearly all actives have a fitted effect of over 55% in size
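Image-based DNA-content assay: after two days of treatment, nuclei were labelled with the DNA dye Hoechst and imaged, and hits were compounds raising the count of nuclei showing high fluorescence intensity.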
KB-V1 cytotox = kills drug-selected multidrug resistant KB-V1 cells | KB-V1 MDR cells viability, CellTiter-Glo, 72 h | Potency, µM (highest dose often 46.1 µM), most hits filed as cytotoxic | hit rate 3.4% among 400,000 | AID 1347076; also: % is scaled to controls: 0 for no effect and ±100 for the full control effect; nearly all actives have a fitted effect of over 60% in size
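KB-V1, DMEM (no phenol red) + 10% FBS; cpd pin-transferred, titration series; 72 h, 37 degrees C; CellTiter-Glo, luminescence. Data normalized, curve-fit.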
VP16 counter = counter-screen for ROR gamma inhibitors: Gal4-VP16 reporter. Drosophila S2 Gal4-VP16 UAS-luciferase, luminescence, 20 h. Potency, µM (series often up to 53.6 µM), inactives show at the top dose activity, negative = inhibition, hits mostly inhibitors. hit rate 3.5% among 310,000. AID 2546;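 also: Gal4-VP16 expression switched on by copper sulfate through the metallothionein promoter; % is scaled to controls: 0 for no effect and ±100 for the full control effect; nearly all actives have a fitted effect of over 50% in size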
RORg inh = ROR gamma (mouse) transcription inhibition | P51450 | Drosophila S2 Gal4-RORgamma UAS-luciferase reporter, 20 h | Potency, µM (titrated, usually from 53.6 µM), for the others: top-dose activity change, negative = inhibition, usual class: inhibitors | hit rate 5.4% among 310,000; also: % is scaled to controls: 0 for no effect and ±100 for the full control effect; nearly all actives have a fitted effect of over 60% in size
Target sequence (P51450 whole entry, looked up, the tested form may be a part): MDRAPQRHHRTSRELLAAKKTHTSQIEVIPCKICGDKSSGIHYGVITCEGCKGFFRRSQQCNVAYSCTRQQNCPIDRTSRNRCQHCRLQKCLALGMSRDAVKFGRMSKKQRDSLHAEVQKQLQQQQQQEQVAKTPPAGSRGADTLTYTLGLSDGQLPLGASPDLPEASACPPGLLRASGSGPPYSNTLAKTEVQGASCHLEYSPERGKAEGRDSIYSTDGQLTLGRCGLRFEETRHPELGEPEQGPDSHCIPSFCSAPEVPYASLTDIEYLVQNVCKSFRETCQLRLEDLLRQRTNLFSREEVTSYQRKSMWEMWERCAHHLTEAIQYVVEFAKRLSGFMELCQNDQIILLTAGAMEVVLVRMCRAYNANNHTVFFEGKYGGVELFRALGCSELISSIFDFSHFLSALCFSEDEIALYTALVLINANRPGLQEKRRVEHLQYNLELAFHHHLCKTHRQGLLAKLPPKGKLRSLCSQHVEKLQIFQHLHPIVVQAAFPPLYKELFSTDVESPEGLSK
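Read-out: Photinus luciferase luminescence; inhibitors lower reporter signal. Insect Schneider cells with Gal4-ROR gamma fusion under metallothionein promoter, UAS reporter; 700 uM final copper sulfate induction, 20 hr, ambient temperature.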
KB-3-1 cytotox = kills parental KB-3-1 adenocarcinoma cells; KB-3-1 viability, CellTiter-Glo ATP luminescence, 72 h; Potency, µM (series often up to 46.1 µM), usual class: cytotoxic; hit rate 1.4% among 400,000; AID 1347075; also: % is scaled to controls: 0 for no effect and ±100 for the full control effect; nearly all actives have a fitted effect of over 60% in size
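Multi-concentration cytotoxicity screen in KB-3-1 cells grown in DMEM lacking phenol red with 10% FBS. After 72 h at 37 °C with compound, ATP-dependent luminescence was recorded.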
MCF10A rereplic = induces DNA re-replication in MCF 10a normal breast cells; MCF 10A DNA re-replication, Hoechst nuclear intensity, 48 h; hit rate 2.9% among 350,000; Potency, µM (titrated, usually from 46.1 µM), for the others: at the highest dose activity, positive = re-replication, usual class: activators; AID 624296; also: % of control where 0% means no effect; nearly all actives have a fitted effect of over 50% in size
Numbers without * were called inactive; i = inactive; ? = inconclusive; . = no result given; [ ] = another dose, or the depositor's remark. Calls follow the shape of the dose curve; as a rule, active = well fitted curve in the direction sought with a large enough effect; inconclusive = small, poorly fitted or top-dose-only effect, or another doubt; inactive = no such curve, though single readings can be large; an effect the other way counts as inactive or inconclusive. Potency is read from the fitted curve at half-maximal effect.

SMILES | SW480 rerep | KB-V1 cytotox | VP16 counter | RORg inh | KB-3-1 cytotox | MCF10A rereplic
Cc1ccc(C(=O)COc2nc(C)cc(C)c2C#N)cc1 | ? | 10µM* | 1% | 2% | i | ?
CCOC(=O)N1CCN(C(=O)CSCc2nc(-c3ccccc3C)oc2C)CC1 | -4% | 18µM* | 1% | 37% | i | 6%
COc1ccc(-n2nnnc2-c2cccc(OC)c2)cc1 | 3.3µM* | 1.2µM* | -3%[0.365 µM] | -3% | 1µM* | 4.1µM*
CCOC(=O)N1CCN(C(=O)c2cnn(-c3cccc(F)c3)c2-n2cccc2)CC1 | . | i | . | . | i | .
COc1ccc(NC(=O)N2CCCC(C(=O)NCCc3ccccc3)C2)cc1 (centres undefined) | 2% | 23µM* | 9% | 33% | i | 13%
CCOc1ccc(CCNC(=O)c2cc3c(-c4cccc(OC)c4)nn(C)c3s2)cc1OCC | . | 23µM* | . | . | ? | .
N#CN=c1snc(-c2ccccc2Cl)n1-c1ccccc1Cl | . | i | . | . | i | .
O=C(/C=C/c1ccc(F)cc1)NC(=S)N1CCCCC1c1cccnc1 (centres undefined) | ? | i | ? | 5µM* | i | -1%
CCCCC(=O)NC(c1ccc(OC)c(OC)c1)c1c(O)ccc2ccccc12 (centres undefined) | -5% | 15µM* | 0% | 14% | i | 3%
COc1ccc(CC(=O)NNC(=O)c2ccco2)cc1 | 1% | i | -16% | -6% | i | -1%
COC(C(=O)Nc1ccc(Cl)cc1C)c1ccccc1 (centres undefined) | -700% | i | 1% | -2% | i | -7%
Cc1cccc(-n2ncc3c(NCc4ccccc4)ncnc32)c1 | 16µM* | 6.5µM* | ? | ? | 3.3µM* | 6.5µM*
CC1(C)CC(=O)C(C(c2cc([N+](=O)[O-])ccc2Cl)C2C(=O)CC(C)(C)CC2=O)C(=O)C1 | 12µM* | i | . | . | i | ?
COCc1ccc(CN2CCC(n3nccc3NC(=O)CCOc3ccccc3)CC2)o1 | -1% | i | ? | 8.9µM* | i | 0%
CS(=O)(=O)Nc1cccc2cccnc12 | ? | i | 7.9µM* | 6.3µM* | ? | 1%
COc1ccccc1NC(=O)/C=C\c1ccco1 | -1% | i | ? | 23% | i | 6%
C=C(C)Cn1c2ccc(NC(=O)CCOCC)cc2c(=O)n1C | . | i | . | . | i | .
CCOc1ccc(N(C(=O)c2ccccc2Cl)C2=NC(C)(C)CS2)cc1 | 4% | ? | -16% | 3.2µM* | i | -4%
Nc1ccc(-c2cc(-c3cccc(N)c3)nc(-c3ccccc3)n2)cc1 | ? | i | -20% | ? | ? | 16µM*
COc1ccc(NC(=O)CN2CCN(C3c4ccccc4-c4ccccc43)CC2)c(OC)c1 | 19% | i | ? | ? | ? | 8.2µM*
Cc1cccc(C(=O)Nc2ccn(C)n2)c1 | 18µM* | i | . | . | i | -12%
c1ccc(Nc2nc(-c3ccccc3)nc3ccccc23)cc1 | ? | i | -3% | 7% | i | ?
Cc1cccc(-n2ncc3c(NCc4ccco4)ncnc32)c1 | ? | i | 4% | ? | ? | 16µM*
CCOCCCNC(=O)c1cc(=O)n(Cc2cccc(C)c2)c2ccccc12 | ? | 9.2µM* | 5% | 15% | ? | ?
COc1ccc(OC)c(-c2csc(NC(=O)Cc3ccccc3F)n2)c1 | ? | ? | -8% | ? | i | 21µM*
SMILES | SW480 rerep | KB-V1 cytotox | VP16 counter | RORg inh | KB-3-1 cytotox | MCF10A rereplic
CCCc1cc2c(c(NC(C)=O)n1)c(=O)oc1ccccc12 | -4% | 13µM* | -1% | -8% | i | -2%
O=[N+]([O-])c1ccccc1-c1ccc(C(=S)N2CCCC2)o1 | 8.2µM* | i | -17% | -6% | i | -22%
O=C(CSC1=Nc2ccccc2N=C(c2ccc(F)cc2)C1)Nc1cccc(C(F)(F)F)c1 | . | i | . | . | i | .
Cc1cccc(C(=O)NC(=S)NNC(=O)Cc2ccccc2)c1 | -2% | i | -15% | 10µM* | ? | 17%
CCCOC(=O)CN1C(=O)c2ccc(C(=O)OCCC)cc2C1=O | -3% | i | -11% | -1% | i | -5%
O=C(c1ccccc1Cl)N1CCn2c1nc1ccccc12 | 4% | i | 10% | -2% | i | -4%
O=C(Nc1cccc(NC(=O)c2ccco2)c1)c1cccc(Br)c1 | -8% | ? | -1% | 19% | i | 7%
COc1ccc(Nc2nc3ccccc3nc2NS(=O)(=O)c2cccs2)cc1 | -9% | i | -5% | ? | i | ?
COc1ccc(-c2n[nH]c(=S)n2-c2cc(OC)ccc2OC)cc1 | ? | i | -13% | 10µM* | i | ?
O=C(C[C@H]1C[C@H](C(=O)N2CCCCC2)[C@@]2(CCc3ccccc3)c3[nH]c4cc(-c5ccco5)ccc4c3CCN2C1=O)NCCN1CCOCC1 | ? | ? | . | . | 18µM* | 23µM*
CCc1ccc(CNC(=O)CC2C(=O)NCCN2Cc2ccccc2F)nc1 (centres undefined) | 111% | i | ? | 10µM* | i | 18%
Fc1cc(F)c2ncc3c(-c4ccccc4)nn(-c4cccc(Cl)c4)c3c2c1 | . | ? | . | . | i | .
CCOc1ccc(N(CC)S(=O)(=O)c2cc(Br)cc3c2N(C(C)=O)C(C)C3)cc1 (centres undefined) | . | i | . | . | ? | .
CC(=O)OC[C@@H]1O[C@H](CCO/N=C(\C)CCN2CCCc3nc(C)c(C)cc32)C=C[C@@H]1OC(C)=O | . | . | 5%[10 µM] | 4%[10 µM] | . | .
Fc1ccc(-n2c(-c3cc(C4CC4)[nH]n3)n[nH]c2=S)cc1Cl | 3% | i | -5% | ? | i | ?
Cc1cc(C)cc(NC(=O)c2ccc3c(O)c(S(=O)(=O)c4ccccc4)c(=O)[nH]c3c2)c1 | . | i | . | . | i | .
CCc1ccccc1N(C(=O)CNC(=O)c1ccco1)C(C(=O)NC1CCCC1)c1cccnc1 (centres undefined) | -25% | i | -4% | -5% | i | -1%
Cc1[nH]c2ccccc2c1C(=O)CSc1nc2ccccc2[nH]1 | ? | 21µM* | -8% | ? | i | ?
O=C1OCCC1Sc1nc2cc(Cl)ccc2n1Cc1ccccc1 (centres undefined) | -5% | i | ? | 13µM* | i | 10%
COc1ccc(S(=O)(=O)N2CN(Cc3ccco3)c3nc4ccccc4nc32)cc1 | ? | 5.8µM* | -27% | -19% | i | 0%
